# Data from PubChem BioAssay (NCATS).
# Results filed as inconclusive are left out. Entries that show only a call come without a potency. Activity calls are given as the source filed them. The call rests on the fitted dose curve; in most records, active means well fitted inhibition curve with a large enough effect; inconclusive means small, poorly fitted or top-dose-only effect; inactive means flat fitted curve, though single readings scatter.
# Biological target: Aldehyde dehydrogenase, mitochondrial (Homo sapiens) (UniProt P05091)
# Experiment: qHTS for Inhibitors of the Aldehyde Dehydrogenase Family (ALDH2) Primary screen (AID 2061308); further: nearly all actives have a fitted effect of over 55% in size
# Conditions: ALDH2 enzyme inhibition qHTS, 1536-well; series mostly up to 56 µM
row,Structure (SMILES),Potency
1,C=C1CC[C@@]2(OC1)O[C@H]1CC3[C@@H]4CC=C5C[C@@H](O)C[C@@H](O[C@@H]6OC[C@H](O)[C@H](O)[C@H]6O[C@@H]6O[C@@H](C)[C@H](O)[C@@H](O)[C@H]6O)[C@]5(C)C4CC[C@]3(C)[C@H]1[C@@H]2C (some centres undefined),inactive
2,Cn1c(=O)n(-c2ccc(C(C)(C)C#N)cc2)c2c3cc(C#Cc4cccnc4)ccc3ncc21,inactive
3,C/C=C(\C)C(=O)O[C@H]1[C@@H](O[C@]2(COC(=O)CC(C)C)O[C@H](COC(=O)C(C)CC)[C@@H](OC(C)=O)[C@@H]2O)O[C@H](COC(C)=O)[C@@H](O)[C@@H]1O (some centres undefined),inactive
4,CCCCCOc1ccc(C2SC(=O)NC2=O)cc1OCC (centres undefined),inactive
5,C=C1CC/C=C(/C(=O)O)CCC2C1CC2(C)C (centres undefined),inactive
6,C=CC(C)(C)c1[nH]c2ccccc2c1C[C@@H]1NC(=O)[C@H](Cc2c[nH]c3ccccc23)NC1=O,inactive
7,CC(C)CC1(C(=O)OCc2ccc(O[C@@H]3O[C@H](CO)[C@@H](O)[C@H](O)[C@H]3O)cc2)CC(=O)OC(C(=O)O)CC(=O)OCC2OC(O1)C(OC(=O)/C=C/c1ccc(O)cc1)C(O)C2O (some centres undefined),inactive
8,COc1ccc(/C=C/C(=O)O[C@@H]2[C@@H](O)[C@H](C)O[C@@H](OC3C4C=COC(O[C@@H]5O[C@H](CO)[C@@H](O)[C@H](O)[C@H]5O)C4C4(CO)OC34)[C@@H]2O)cc1OC (some centres undefined),inactive
9,CC(C)CC(=O)OC[C@H]1O[C@@](COC(=O)CC(C)C)(O[C@H]2O[C@H](CO)[C@@H](O)[C@H](O)[C@H]2O)[C@@H](OC(=O)CC(C)C)[C@@H]1OC(=O)CC(C)C,inactive
